# From PubChem
# In the library only some 3.7% were active in any assay of this set; here they are far more common.
# NALP3 yeast inh: blocks the NALP3 inflammasome reconstituted in yeast; Yeast reconstituted NLRP3/ASC/caspase-1, beta-gal luminescence, 24 h; inhibition, % at 10 µM; hit rate 0.39% among 330,000;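 active means inhibition of 50% or more; inactive means inhibition below 50%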;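 further: plate controls were induced DMSO wells for no effect and uninduced yeast grown without galactose for full effect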
# tim10-1 inh: growth inhibitors of tim10-1 mutant yeast; S. cerevisiae tim10-1 ts strain growth, BacTiter-Glo, 24 h; inhibition, % at 20 µM; hit rate 2.2% among 330,000; AID 463190;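 active means inhibition of at least 40%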;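 further: mutant grown at 25 °C; 0% = DMSO wells with yeast and 100% = wells holding no yeast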
# tim23-1 inh: inhibits growth of tim23-1 mutant yeast. S. cerevisiae tim23-1 growth, BacTiter-Glo luminescence, 24 h. inhibition, % at 20 µM. hit rate 1.3% among 330,000;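 active means growth inhibition of the mutant yeast at or above 50%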;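 further: temperature-sensitive mutant grown at 25 °C; plate controls were DMSO-treated mutant yeast for no effect and medium wells lacking yeast for full effect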
# PfHsp90 yeast 2: growth inhibition of yeast expressing Plasmodium Hsp90; hit rate 0.32% among 310,000; AID 504621; S. cerevisiae expressing PfHsp90, BacTiter-Glo ATP, 48 h; yeast lacking PDR1 and PDR3 efflux regulators; inhibition, % at 9.4 µM;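 active means every replicate shows inhibition above about 80%, whatever the replicate mean, limit read from the data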;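 further: 0% = DMSO neutral controls and 100% = 20 µM radicicol positive controls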
# TIM10 inh: growth inhibitors of TIM10 yeast strain. S. cerevisiae TIM10 strain growth, BacTiter-Glo luminescence, 24 h. inhibition, % at 10 µM. hit rate 1.4% among 330,000. AID 463195;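 active means inhibition of 40% or more at the single tested concentration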;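 further: wild-type TIM10 isogenic control strain grown at permissive 25 °C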
# NALP3 yeast conf: confirmation of NALP3 inhibitors in yeast | shares compounds with NALP3 yeast inh | yeast expressing human NALP3, luminescence | inhibition, % at 10 µM | hit rate 81% among 1,300 | AID 435006; in the data active means inhibition above about 48%
# Casp1-ASC yeast: active in yeast caspase-1-ASC counter-screen for NALP3 inhibitors; inhibition, % at 10 µM; shares compounds with NALP3 yeast inh; AID 488784; yeast expressing Caspase-1-ASC, luminescence counter screen; hit rate 66% among 1,000
# NALP3 retest: confirmation retest of NALP3 inhibitors in yeast; shares compounds with NALP3 yeast inh; yeast expressing human NALP3, luminescence read-out; inhibition, % at 10 µM; hit rate 53% among 1,000
# tim10-1 conf: confirmation of tim10-1 mutant yeast growth inhibitors. shares compounds with tim10-1 inh. S. cerevisiae tim10-1 ts strain growth, BacTiter-Glo, 24 h. inhibition, % at 20 µM. hit rate 56% among 7,400. AID 463213;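 active means inhibition of yeast growth at or above a set limit in either of two repeat tests at 20 µM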;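 further: tim10-1 mutant grown at permissive 25 °C to find synthetic lethal compounds; 0% = DMSO yeast wells and 100% = medium wells without yeast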
# * marks the source's active call; other numbers are inactive results; . = no result given; ! = not confirmed by another sample. Unless noted, no stated cut-off is given here; in the data, active means inhibition above about 50%; inactive means the rest.
SMILES,NALP3 yeast inh,tim10-1 inh,tim23-1 inh,PfHsp90 yeast 2,TIM10 inh,NALP3 yeast conf,Casp1-ASC yeast,NALP3 retest,others
CC(NC(=O)/C(C#N)=C/c1ccco1)c1ccccc1 (stereo not given),-6,-5,6,21,-26,.,.,.,
CCc1cccc(NC(=S)N2CCC(c3ccccc3)C2)c1 (stereo not given),52*,18,36,12,39,56*,62*,45,
Cc1ccc(OCc2nc(-c3cccnc3)no2)cc1C,51*,13,16,2,4,61*,36,40,
O=C(CCCn1c(=S)[nH]c2cc3c(cc2c1=O)OCO3)NCCc1ccccc1Cl,-8,16,11,-16,13,.,.,.,
O=C1c2ccccc2C(=O)N1CCOc1ccccc1Cl,17,24,17,-1,-8,.,.,.,
CCNC(=O)n1nccc1C(C)Oc1ccccc1 (stereo not given),-10,8,1,-4,2,.,.,.,
C=CCNC(=O)N1C2=NC(C(=O)OC)=C(C(=O)OC)[C@@H]3N(Cc4ccccc4)c4ccccc4[C@]23C[C@H]1C(=O)OC,13,4,8,.,5,.,.,.,
COC(=O)c1sccc1NC(=O)COc1cccc(C)c1,54*,0,18,7,-40,58*,31,30,
CCCOc1ccc(C(=O)NNC(=S)NC(=O)c2cccs2)cc1,56*,48*,21,9,11,77*,36,55*,tim10-1 conf=-10
CC(C)(C)CN1CCNC(=O)C1CC(=O)NCCc1ccccc1C(F)(F)F (stereo not given),16,12,28,7,17,.,.,.,
CSc1ncc(CN2CCN(C3CCCCC3)C(CCO)C2)cn1 (stereo not given),3,13,0,.,13,.,.,.,
CNC(=O)c1c(O)c2cccc3c2n(c1=O)CC3,54*,-4,37,-1,37,60*,41,36,
Cc1nnc(C)n1/N=C/c1ccc(O)cc1,10,1,2,-3,14,.,.,.,
Nc1nc(-c2ccccc2)c(-c2ccc([N+](=O)[O-])cc2)s1,95*,46*,38,1,26,98*,98*,95*,tim10-1 conf=16
CCOc1ccc(/C(O)=C2/C(=O)C(=O)N(CCCN3CCOCC3)C2c2ccc(F)cc2)cc1C (stereo not given),50*,4,7,-14,7,67*,48,28,
CSCc1cc(N(C)c2ccccc2)nc(-c2ccccn2)n1,67*,-41,-56,-9,19,71*,74*,81*,
CC(=O)N1CCN(c2ccccc2NC(=O)c2cc3ccccc3o2)CC1,8,10,24,3,-11,.,.,.,
CCc1sc(C(=O)Nc2nc(C)cs2)cc1C,56*,-13,29,20,-16,72*,66*,54*,
Oc1c(N=NC(=S)Nc2ccccc2F)c2ccccc2n1Cc1ccccc1,14,24,17,-41,17,.,.,.,
Nc1ncnc2c1ncn2[C@@H]1O[C@H](COS(=O)(=O)O)[C@@H](O)[C@H]1O,8,0,0,-17,3,.,.,.,
CCOC(=O)c1c(NC(=O)CC2SC(=NC)N(C)C2=O)sc(C)c1C (stereo not given),60*,5,11,8,4,59*,60*,43,
CCOCCn1ccc2c(OCC(=O)NCCc3ccc(OC)c(OC)c3)cccc2c1=O,11,17,16,-12,9,.,.,.,
COc1cc2c(cc1OC)C(c1cccc(Br)c1)CC(=O)N2 (stereo not given),5,-2,11,7,1,.,.,.,
O=c1cc(-c2ccccc2Cl)oc2ccc([N+](=O)[O-])c(O)c12,57*,10,12,24,11,72*,29,57*,
Cn1cccc1/C=C1\CCc2ccccc2C1=O,22,8,35,33,13,.,.,.,
SMILES,NALP3 yeast inh,tim10-1 inh,tim23-1 inh,PfHsp90 yeast 2,TIM10 inh,NALP3 yeast conf,Casp1-ASC yeast,NALP3 retest,others
CCOc1c(Cl)cc(CNCC(C)C)cc1Cl,5,7,-2,4,4,.,.,.,
Cc1ccc(-c2c[nH]c(=S)n2-c2ccccc2F)cc1,55*,26,5,-9,16,38,.,.,
CC1=CC2=NC(=O)/C(=C\c3cccn3CCOc3cccc(C)c3)C(=N)N2O1,60*,14,28,15,12,3,.,.,
Cc1ccc(C(=O)N2CC(=O)NC(=O)C2)cc1,51*,-7,7,-7,-2,49*,8,10,
CC1CCCN(CCOc2cccc(Oc3ccccc3)c2)C1 (stereo not given),50*,-38,-19,4,-43,56*,45,40,
Cc1ccc(S(=O)(=O)N(C)/N=C/c2ccc(N(C)C)cc2)cc1,51*,-2,1,8,-9,54*,19,27,
CC(C)Oc1ccc2c(=O)c(-c3ccccc3)coc2c1,58*,11,26,7,-5,66*,40,37,
COc1ccc2occ(C(=O)c3ccc(N)cc3)c2c1,57*,26,47,4,19,69*,49,45,
Cc1ccc(C(=O)c2no[n+]([O-])c2C(=O)c2ccc(C)cc2)cc1,59*,44*,47,128*,1,63*,72*,52*,tim10-1 conf=60*
FC(F)(F)c1cccc(NC(=S)NNC(=S)NCc2ccccc2)c1,4,23,7,-53,30,.,.,.,
COc1ccc(Cl)cc1C(=O)Nc1ccc2c(c1)OCCO2,35,17,43,3,16,.,.,.,
CCOC(=O)C1=C(COCCN)NC(C)=C(C(=O)OC)C1c1ccccc1Cl (stereo not given),53*!,22,15,-10,15,59*,44,49,
O=C(C[n+]1ccccc1)N/N=C/c1cc(Br)ccc1O,64*,21,18,-1,17,66*,51*,66*,
COc1ccc(NC(=O)NN(C(=O)c2ccccc2)C(C)(C)C)cc1,-7,-2,0,7,-4,.,.,.,
CCCC[C@@H]1C[C@H]1[C@@H](NC(=O)c1ccco1)c1ccccc1C(F)(F)F,18,9,22,.,15,.,.,.,
COc1ccc(-n2cc(-c3ccc(OC)c(OC)c3)[nH]c2=S)cc1,2,11,-3,10,4,.,.,.,
N#Cc1ccsc1NC(=O)c1ccc(Cl)c([N+](=O)[O-])c1,78*,7,10,17,9,81*,.,.,
CC(C)=C(NC(=O)c1ccccc1)C(=O)NCc1ccccc1,7,-4,-1,28,-9,.,.,.,
